The panel holds about 83,000 compounds, 20% with a hit somewhere; the sample as a whole holds those more often.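 Plates (96-well) were seeded with cells, treated with compound at one concentration, and incubated for 48 hours before percent growth was determined.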 Unmarked numbers belong to inactive results. Calls of active or inactive are those of the source. The calls were made as follows: active = growth percent below 10; inactive = the rest.
These molecules were tested on MCF7 breast (assay: NCI-60 one-dose screen, 48 h (100 = growth as untreated, 0 = no growth, -100 = all killed)). Conditions: 10 µM unless noted.

**Q.** How did the growth turn out when `O=C1CC(c2nc3ccccc3[nH]2)CN1C1CCCCC1` (centres undefined) was run?
**A.** The growth was 89.7%.

**Q.** Which growth does the source give for `COc1cc(OC)c(/C=C/c2cc[n+](C)c3ccccc23)c(OC)c1` here?
**A.** Its growth is 5.4% (active).

**Q.** For `CCN(CC)c1ccc(CNc2cc(C)nc3ccc(OC)cc23)cc1`, which growth is on record?
**A.** Its growth is 76.7%.

**Q.** Which growth does the source give for `CCCCCN(CCCCC)CCC[C@@H](C)[C@H]1CC[C@H]2[C@@H]3[C@H](OCCCN)C[C@@H]4C[C@H](OCCCN)CC[C@]4(C)[C@H]3C[C@H](OCCCN)[C@]12C` here?
**A.** The growth was 74.8%.

**Q.** Which growth does the source give for `COc1cc(OC)c(/C=C/S(=O)(=O)Cc2ccc(OC)c(N)n2)c(OC)c1` here?
**A.** The growth was 12.9%.

**Q.** With `CC(=O)C1=C(O)C=C2Oc3c(C(=O)/C=C/c4cc(C(F)(F)F)cc(C(F)(F)F)c4)c(O)c(C)c(O)c3[C@]2(C)C1=O` as the molecule, how does the growth read?
**A.** Its growth is -42% (active).

**Q.** `Cc1cc(Nc2nc(N3CCOCC3)nc3ccccc23)n[nH]1` was tested. Which growth did it give?
**A.** Its growth is 47.8%.

**Q.** With `COc1cc(OC)c(/C=C/C(=O)c2c(OC)cc(OC)cc2OC)c(OC)c1` as the molecule, how does the growth read?
**A.** Its growth is 19.5%.

**Q.** For `c1ccc(CSc2ncnc3nc[nH]c23)nc1`, which growth is on record?
**A.** Its growth is 99.7%.

**Q.** `C=C(CN1CCN(c2cccc(C(F)(F)F)n2)CC1)c1ccc(C(=O)Nc2ccccc2N)cc1` was tested. Which growth did it give?
**A.** Its growth is 1.51% (active).

**Q.** How did the growth turn out when `CN1CCOCCOCCOc2ccccc2NC(=O)c2nc(cnc2N)-c2ccc(cc2)S1(=O)=O` was run?
**A.** Its growth is 31.1%.

**Q.** `COc1cc(/C=N/N(C)C)ccc1O` was tested. Which growth did it give?
**A.** The growth was 98.4%.

**Q.** `O=C(/C=C/c1ccc(B(O)O)cc1)/C=C/c1ccc(B(O)O)cc1` was tested. Which growth did it give?
**A.** The growth was 3.78% (active).

**Q.** `CCC(=O)OCc1cccc(OC)c1` was tested. Which growth did it give?
**A.** Its growth is 105%.
